The assay in a line: Confirmatory qHTS for Identification of Small Molecule Activators of Huntingtin-Antisense Promoter Activity. The procedure, abridged:
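Plated reporter HEK293 cells (24 h) received library compounds at up to 57.5 uM final or 50 uM PTC124, incubated 24 h at 37C; firefly luciferase luminescence was then recorded with Dual-Glo reagent.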
On the technique in general: Quantitative high-throughput screening tests each substance at several concentrations.

The source made the active and inactive calls. Where a call stands in place of a potency, no number is given. The call rests on the fitted dose curve; in most records, active means well fitted activation curve with a large enough effect; inconclusive means small, poorly fitted or top-dose-only effect; inactive means no such curve, though single readings can be large or run the other way.
Potency means the concentration at half of the fitted maximal effect.

For the molecule `COc1ccc(-c2cc(C)no2)cc1S(=O)(=O)N1CCN(c2ccccc2F)CC1`, the Potency entry was “inactive”.
The value for `Cc1ccccc1C(=O)Nc1sc2c(c1C(=O)O)CCC(C(C)(C)C)C2` (stereo not given) was “inactive”; that for `COc1ccc(C(=O)Nc2nc(-c3nnn(-c4ccc(F)cc4F)c3C)ns2)cc1` was “inactive”; that for `CN(C)c1ccc(C(=O)NCCCCCCC(=O)NO)cc1` was 30.1 µM (active).
The value for `CCOc1ccc(CNC(=O)c2ccc3nc(Cc4ccc(OC)cc4)oc3c2)cc1OC` was “inactive”; that for `Cc1cccc(N2CCN(C(=O)c3ccc(NC(=O)c4nsc5ccccc45)cc3)CC2C)c1` (stereo not given) was 0.338 µM (active).
As to `CC(C)c1ccc(NC(=O)C2CCN(c3nc(-c4ccc(C(C)C)cc4)no3)CC2)cc1`, the Potency result was “inactive”.
Take `CCOCc1cc(CN2CCN(c3ccccc3OC)CC2)c(O)c2ncccc12`: the Potency entry was “inactive”.
The value for `Fc1cc(Br)ccc1Nc1c2c(nc3nc(-c4cccs4)nn13)CCCC2` was “inactive”.
To `Cc1cc(C)cc(N2C(=O)CSC23C(=O)N(Cc2c(F)cccc2Cl)c2ccccc23)c1` (stereo not given) belongs “inactive”.
The value for `COc1ccc(C(=O)NCC(c2cccnc2)N2CCN(c3ccc(F)cc3)CC2)cc1` (stereo not given) was “inactive”.
`O=C(NCCSc1c(-c2ccccc2)[nH]c2ccccc12)c1ccc(S(=O)(=O)N2CCOCC2)cc1`: the Potency result is “inactive”.
The value for `COc1ccc(C)cc1NS(=O)(=O)c1ccc(-c2cnc(C3CC3)o2)cc1` was “inactive”; that for `O=C(c1ccc(CS(=O)c2ccccc2Cl)o1)N1CCN(c2cccc(C(F)(F)F)c2)CC1` (stereo not given) was “inactive”; that for `CCc1ccc(CNC(=O)c2sc3ncccc3c2-n2c(C)ccc2C)cc1` was “inactive”.
To `CCC(C(=O)NCCc1ccc(SC)cc1)n1nc(C)c2c(C)n(-c3ccc(C)cc3)nc2c1=O` (stereo not given) belongs “inactive”; to `Cc1cccc(CS(=O)(=O)Cc2ccc(C(=O)NCc3ccc(Cl)cc3)o2)c1`, “inactive”; to `O=C(Cn1c(=O)oc2cc(S(=O)(=O)N3CCCCC3)ccc21)NCc1ccc(Cl)cc1`, “inactive”.
To `CCN(Cc1ccccc1)C(=O)C1CCN(S(=O)(=O)c2c(C)noc2/C=C/c2ccc(C)cc2)CC1` belongs “inactive”; to `CCCCOc1ccc(CNC(=O)Cc2ccc(NC(=O)N3CCSc4ncccc43)cc2)cc1`, “inactive”; to `CCOc1ccc(CCNC(=O)C(CC(C)C)N2Cc3ccccc3C2=O)cc1OCC` (stereo not given), “inactive”.
In the case of `CCc1ccc(NC(=O)C2CCCN2S(=O)(=O)c2ccc3c(c2)CCCC(=O)N3)cc1` (stereo not given), the Potency result is “inactive”.
To `Cc1ccc(Cl)cc1N1CCN(C(=O)C2CCN(S(=O)(=O)c3ccc4c(c3)oc(=O)n4C)CC2)CC1` belongs “inactive”.
To `Cc1ccc(Cl)cc1N1CCN(CCCNC(=O)C2COc3ccccc3C2)CC1` (stereo not given) belongs “inactive”; to `O=C(NCCCN1CCN(c2ccccc2)CC1)c1ccc2nc(CCc3ccccc3)oc2c1`, “inactive”; to `Cc1ccc(CCNC(=O)C(C)n2nc(C)c3c(C)n(-c4ccc(C)cc4)nc3c2=O)cc1` (stereo not given), “inactive”.
To `O=S(=O)(c1ccc(-c2csc(=Nc3ccc(OC(F)(F)Cl)cc3)n2CCCO)cc1)N1CCCC1` belongs “inactive”; to `CCOc1ccc(NC(=O)c2ccc(F)c(S(=O)(=O)NCc3ccc4c(c3)OCO4)c2)cc1`, “inactive”.
As for `COc1ccc(-c2nnc(C3CCN(C(=O)c4ccccc4F)CC3)o2)cc1`, the Potency entry is “inactive”.
To `Cc1ccc(NCc2cccn2-c2nnc(N3CCC(C(=O)NCc4ccc(OC(C)C)cc4)CC3)s2)cc1` belongs “inactive”; to `CCCOC(=O)c1cccc(NC(=O)c2c(-c3ccccc3Cl)noc2C)c1`, “inactive”; to `Cc1cc(C)c(Cn2c3ccccc3c3cnn(CC(=O)N4CCCCC4)c(=O)c32)c(C)c1`, “inactive”.
The value for `COc1ccc(CCNc2nc3c(c(=O)n(C)c(=O)n3C)n2Cc2ccc(F)cc2)cc1OC` was “inactive”.
The value for `Cc1ccc(N(C)C(=O)Cn2cnc3onc(-c4ccc(F)cc4)c3c2=O)cc1C` was “inactive”.
As for `CCN1C(=O)c2ccccc2Sc2ccc(NC(=O)c3cccc(C)c3)cc21`, the Potency result is “inactive”.
Consider `Cc1ccc(NC(=O)C2CCN(S(=O)(=O)c3ccc4[nH]c5c(c4c3)CCCCC5)CC2)cc1`, for which the Potency entry is “inactive”.
With `O=C(Nc1ccccc1)C1CCN(S(=O)(=O)c2ccc3[nH]c4c(c3c2)CCCCC4)CC1`, the Potency entry is “inactive”.
To `CCCNc1nc(NCc2ccccc2OC)c2cnn(C)c2n1` belongs “inactive”; to `Cc1cccc(N2CCN(C(=O)c3cccc(-n4c(C)nc5cccnc54)c3)CC2)c1C`, “inactive”; to `CCCSCCCNC(=O)c1cc2n(n1)CCCN(Cc1ccc(C)cc1)C2=O`, “inactive”.
To `COc1ccc(-n2c(/C=C/c3cccc4ccccc34)nc3ccccc3c2=O)cc1Cl` belongs “inactive”.
To `CCc1cccc(NS(=O)(=O)c2ccc3c(c2)CC(C)N3C(=O)C2CC2)c1` (stereo not given) belongs “inactive”.
Regarding `Cc1cccc(NC(=O)c2ccc(F)c(S(=O)(=O)N(C)C3CCCCC3)c2)c1`, the Potency result was “inactive”.
To `CCc1nc2ccc(C(=O)NCCc3ccc(OC)cc3OC)cc2nc1CC` belongs “inactive”.
To `COCCn1c2c([n+](Cc3cnccn3)c1C)C(=O)c1ccccc1C2=O` belongs “inactive”.
The value for `CCCS(=O)(=O)NCCc1sc2nc(-c3ccc(Cl)cc3)nn2c1C` was “inactive”.
For the molecule `Cc1ccc(NC(=O)C2CCCN2S(=O)(=O)c2ccc3c(c2)CCCC(=O)N3)cc1C` (stereo not given), the Potency result is “inactive”.
To `CCCN(C(=O)COc1cc(=O)n(CC)c2ccccc12)c1ccc(C(C)C)cc1` belongs “inactive”; to `COc1ccc(CNC(=O)c2cccc(N3CCCS3(=O)=O)c2)cc1OC`, “inactive”.
To `CCc1ccc(NC(=O)CSc2nc(=O)n(Cc3cccnc3)c3c2CCC3)cc1` belongs “inactive”; to `COc1ccc(N2CCN(C(=O)c3ccc4c(=O)n(CCc5ccc(OC)c(OC)c5)c(=O)[nH]c4c3)CC2)cc1`, “inactive”; to `O=C(Nc1ccc(Br)cc1)c1ccc(Br)c(S(=O)(=O)N2CCCCC2)c1`, “inactive”.
To `Cc1ccccc1Cc1c(C)nc2c(-c3ccccc3)c(C)[nH]n2c1=O` belongs “inactive”; to `CCOc1ccc(CCNC(=O)CSCc2nc(-c3cccc(C)c3)oc2C)cc1OCC`, “inactive”; to `CCc1ccc(CNC(=O)c2ccc3nc(SCc4ccc(F)cc4)n(C)c3c2)cc1`, “inactive”.
For `Cc1ccc(C(=O)Nc2nc(-c3nnn(-c4cccc(Cl)c4C)c3C)ns2)cc1C`, the Potency entry was “inactive”.
The value for `O=C(Nc1cc(Cl)cc(Cl)c1)c1ccc(F)c(S(=O)(=O)N2CCc3ccccc32)c1` was “inactive”; that for `CCN(c1ccccc1)S(=O)(=O)c1cc(C(=O)Nc2ccc(Br)cc2)ccc1F` was “inactive”; that for `CCC1CCCCN1C(=O)CSc1nc(-c2ccc(OC)c(OC)c2)cc(C(F)(F)F)n1` (stereo not given) was “inactive”.
In the case of `Cc1ccccc1-c1ccnc2c(-c3ccc(F)cc3)c(C)nn12`, the Potency entry was “inactive”.
With `Cc1ccccc1C(=O)Nc1nc(-c2ccc(Br)cc2)ns1`, the Potency result is “inactive”.
As for `CSc1ccc(/C=C/c2nc3ccccc3n2S(=O)(=O)c2ccc(F)c(C)c2)cc1`, the Potency is 0.135 µM (active).
The value for `O=C(Nc1ccc(F)cc1F)c1ccc2c(c1)CCN2S(=O)(=O)c1ccc(Cl)cc1` was “inactive”; that for `COc1ccccc1CNS(=O)(=O)c1ccc2c(c1)CC(C)N2C(=O)C1CCC1` (stereo not given) was “inactive”; that for `CCCCN1C(C(=O)c2ccccc2)=C(OC(C)=O)c2ccccc2S1(=O)=O` was “inactive”.
To `Cc1noc(/C=C/c2ccccc2F)c1S(=O)(=O)N1CCC(C(=O)Nc2ccc(C#N)cc2)CC1` belongs “inactive”; to `COc1ccc(CCNC(=O)c2ccc3nc(Cc4ccccc4)oc3c2)cc1OC`, “inactive”; to `O=C(Nc1cccc(Cl)c1)c1ccc(F)c(S(=O)(=O)N2CCC3(CC2)OCCO3)c1`, “inactive”.
The value for `COc1ccc(C)cc1NC(=O)Cn1c(=O)cc(C)c2c(C)nn(C)c21` was “inactive”; that for `COc1ccc(Nc2c3c(nc4ccc(NC(=O)/C=C/c5cccc(OC)c5OC)cc24)CCCC3)cc1OC` was “inactive”.
Regarding `Cc1cccc(CNC(=O)C2CCN(S(=O)(=O)c3ccc4c(c3)CCCN4C(=O)C3CCC3)CC2)c1`, the Potency result was “inactive”.
To `Cc1cccc(CSc2cn(CC(=O)N3CCOCC3)c3ccccc23)c1` belongs 3.01 µM (active).
To `Cc1nc(Nc2n[nH]c3c2CN(C(=O)N[C@H](CN(C)C)c2ccccc2)C3(C)C)c2sccc2n1` belongs “inactive”; to `CCOc1ccccc1C(=O)Nc1ccc2nc3c(c(Nc4ccc(OC)c(OC)c4)c2c1)CCCC3`, “inactive”.
With `COc1ccc(Cl)cc1Nc1sc(C(=O)c2ccccc2)c(N)c1C(=O)Nc1ccccc1`, the Potency result is “inactive”.
The value for `Cc1ccc2onc(CC(=O)N3CCN(c4cc(Cl)ccc4C)CC3)c2c1` was “inactive”; that for `Cc1ccccc1OCC(=O)NCC(c1ccc(Cl)cc1)N1CCOCC1` (stereo not given) was “inactive”.
To `COc1ccc(S(=O)(=O)NCCc2sc3nc(-c4ccc(C)cc4)nn3c2C)cc1F` belongs “inactive”.
The value for `COc1cc(OC)c(N(C)C(=O)c2cn(C3CCCC3)c(=O)c3c2c2ccccc2n3C)cc1Cl` was “inactive”; that for `CC(=O)c1ccc(NC(=O)c2ccc(-c3nc(CSc4ccc(C)cc4)c(C)o3)cc2)cc1` was “inactive”; that for `O=C(Nc1ccc(S(=O)(=O)N(Cc2ccccc2)c2ccccc2)cc1)c1ccc(F)cc1` was “inactive”.
As to `Cc1cc(NC(=O)c2cc(-c3ccc(Cl)cc3)on2)nn1Cc1ccc(Cl)cc1`, the Potency entry was “inactive”.
Consider `CC1Cc2cc(S(=O)(=O)NCc3ccccc3Cl)ccc2N1C(=O)C1CCC1` (stereo not given), for which the Potency result was “inactive”.
The value for `CC(C)C[C@@H](C=O)NC(=O)[C@H](CC(C)C)NC(=O)[C@H](CC(C)C)NC(=O)OCc1ccccc1` was “inactive”; that for `COC(=O)[C@]12CCC(C)(C)C[C@@H]1[C@@H]1C(=O)C=C3[C@@]4(C)C=C(C#N)C(=O)C(C)(C)[C@@H]4CC[C@@]3(C)[C@]1(C)CC2` was “inactive”; that for `Cc1ccc(Cl)cc1-n1ncc2c(N3CCC(C)CC3)ncnc21` was “inactive”.
To `O=C(NCc1ccccc1)c1ccc(CSc2nc3cccnc3n2Cc2ccccc2)cc1` belongs “inactive”; to `O=C(c1ccc2c(c1)CCN2S(=O)(=O)c1ccc(Cl)cc1)N1CCN(c2ccc(F)cc2)CC1`, “inactive”.
To `Cc1ccc(C)c(NC(=O)C(=O)NCC(c2cccnc2)N2CCN(c3ccc(F)cc3)CC2)c1` (stereo not given) belongs “inactive”; to `CN(C)c1ccc(C(=C2C=CC(=[N+](C)C)C=C2)c2ccc(N(C)C)cc2)cc1`, “inactive”.
